Laboratory results: PubChem BioAssay (NCATS)
Unmarked numbers belong to inactive results. No rule for the calls is given here.

system: HIV-1 nucleocapsid protein NCp7 (binding to TG oligonucleotide); test: HIV Nucleocapsid (AID 346); conditions: HIV-1 NC / fluorescein-TGTGTGTG probe, fluorescence polarization;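 also: potency is for inhibitors that block NC binding and lower polarization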
Protocol: NCGC Assay Overview: HIV-1 nucleocapsid protein (HIV-1 NC) is a small (6.5 kDa) basic zinc-finger protein which participates in packaging of viral genomic RNA. The spacing and metal-chelating residues (3 Cys, 1 His) of the Cys-X2-Cys-X4-His-X4-Cys Zn fingers are conserved among all known retroviruses (J. Med. Chem. 1998, 41, 1371-1381). HIV-1 NC was assayed for its binding to the consensus sequence single-stranded 5'-TGTGTGTG. […] High salt was included to increase the stringency of binding and inhibitor screen. Reducing agents and zinc were present to stabilize the nucleocapsid zinc-finger protein.
NCGC Assay Protocol Summary: Buffer. Hepes pH 7.5, 250mM NaCl, 1uM ZnCl2. 0.004% polyethylene glycol 20000. TCEP (100 uM) and 2-Mercaptoethanol (5 mM), added fresh the day of the experiment. Reagents/Controls. 10 nM TG4xF only in columns 3 and 4 as negative control. 10 nM TG4xF/100 nM HIV-1 NC in columns 1, 2, 5-48. Titration of control compound NSC-13778 (from 20 mM, then 1:2) pin-transferred to column 2. Assay Steps. Two uL of reagents were dispensed to 1536-well Kalypsys black plates. The plates were centrifuged for 1 min at 1000 rpm. Compounds and controls (20 nL) were transferred via Kalypsys PinTool. The plates were incubated for 1 hr at room temperature, and then read on ViewLux (Perkin-Elmer). High-throughput CCD imager using fluorescein polarization filter set and 45 seconds exposure time.
Potency is read from the fitted curve at half-maximal effect.

| Compound | Potency [µM] |
| --- | --- |
| O=C(Oc1ccccc1)N1CCC2(CC1)CN(C(c1ccccc1)c1ccccc1)C2 | > 20 |
| O=C(Oc1ccccc1)N1CCC2(CCCN(Cc3ccccc3)C2)CC1 | > 20 |
| O=C(Oc1ccccc1)N1CCC[C@@]2(CCN(Cc3ccccc3)C2)C1 | > 20 |
| O=C(Nc1cccc(F)c1)N1CC2(CCNCC2)C1 | > 20 |
| COCC(=O)N1CCC2(CCCN(Cc3ccncc3)C2)CC1 | > 20 |
| N#Cc1ccc(CN2CC[C@@]3(CCCNC3)C2)cc1 | > 20 |
| CC(C)CN1CC2(CCN(C(=O)c3ccncc3)CC2)C1 | > 20 |
| c1cnc(N2CCCC3(CCNCC3)C2)nc1 | > 20 |
| c1csc(CN2CC3(CCNCC3)C2)n1 | > 20 |
| c1csc(CN2CC[C@@]3(CCCNC3)C2)n1 | > 20 |
| c1cc(CN2CCCC3(CCNCC3)C2)ccn1 | > 20 |
| N#Cc1ccc(CN2CC3(CCNCC3)C2)cc1 | > 20 |
| O=C(Oc1ccccc1)N1CCC2(CC1)CN(Cc1ccncc1)C2 | > 20 |
| O=C(c1csnn1)N1CCC2(CC1)CN(Cc1ccncc1)C2 | > 20 |
| CN1CC[C@@]2(CCCN(C(=O)Oc3ccccc3)C2)C1 | > 20 |
| O=C(Nc1cccc(F)c1)N1CC2(CCN(C(=O)Oc3ccccc3)CC2)C1 | > 20 |
| CC(C)CN1CC2(CCN(C(=O)Oc3ccccc3)CC2)C1 | > 20 |
| O=C(Oc1ccccc1)N1CCC[C@@]2(CCN(C(c3ccccc3)c3ccccc3)C2)C1 | > 20 |
| COc1ccc(NC(=O)N2CCC3(CC2)CCN(C(=O)Oc2ccccc2)CC3)cc1 | > 20 |
| CN1CCCC2(CCN(C(=O)c3csnn3)CC2)C1 | > 20 |

| Compound | Potency [µM] |
| --- | --- |
| O=C(Oc1ccccc1)N1CCC2(CCN(Cc3ccncc3)CC2)CC1 | > 20 |
| c1ccc(N2CC[C@@]3(CCCNC3)C2)cc1 | > 20 |
| O=C(Oc1ccccc1)N1CCC2(CCCN(C(c3ccccc3)c3ccccc3)C2)CC1 | > 20 |
| O=C(Nc1ccccc1)N1CCCC2(CCN(C(=O)Oc3ccccc3)CC2)C1 | > 20 |
| c1cc(CN2CC3(CCNCC3)C2)ccn1 | > 20 |
| COc1ccccc1CN1CC[C@@]2(CCCN(C(=O)Oc3ccccc3)C2)C1 | > 20 |
| N#Cc1cccc(NC(=O)N2CC[C@@]3(CCCN(C(=O)Oc4ccccc4)C3)C2)c1 | > 4 |
| N#Cc1cccc(NC(=O)N2CC3(CCN(C(=O)Oc4ccccc4)CC3)C2)c1 | > 20 |
| c1cnc(N2CCC3(CCNCC3)CC2)nc1 | > 20 |
| c1ccc(CN2CCC3(CCNCC3)CC2)cc1 | > 20 |
| c1cnc(N2CC[C@@]3(CCCNC3)C2)nc1 | > 20 |
| O=C(Oc1ccccc1)N1CCC2(CCN(Cc3nccs3)CC2)CC1 | > 20 |
| c1cc(N2CCCC3(CCNCC3)C2)ccn1 | > 20 |
| O=C(Nc1cccc(F)c1)N1CCC2(CC1)CCN(C(=O)Oc1ccccc1)CC2 | > 20 |
| CC(C)CN1CC[C@@]2(CCCN(C(=O)c3ccncc3)C2)C1 | > 20 |
| c1ccc(N2CC3(CCNCC3)C2)cc1 | > 20 |
| O=C(c1ccncc1)N1CCC2(CC1)CN(Cc1ccccc1)C2 | > 20 |
| c1ccc(N2CCC3(CCNCC3)CC2)cc1 | > 20 |
| CN1CCC2(CC1)CCN(C(=O)c1ccco1)CC2 | > 20 |
| CC(C)CN1CCC2(CC1)CCN(S(C)(=O)=O)CC2 | > 20 |
